Screens (PubChem)
ELG1 genotox – induces genotoxicity in HEK293T cells with luciferase-tagged ELG1; HEK293T ELG1-luciferase reporter, luminescence, 16 h; Potency, µM (doses to about 46 µM), for the others: at the highest dose activity change, positive = activation, hits mostly activators; 330,000 compounds, 1.3% hits; AID 504466; also: % of control where 0% means no effect; nearly all actives have a fitted effect of over 60% in size
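Luminescence read-out: rising ELG1-luciferase signal, reflecting elevated ELG1 protein under genetic stress, flags genotoxic compounds. Cells were treated for 16 hr at 37 °C before ONE-Glo detection.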
SMN2 splice up – enhancers of SMN2 splice variant expression; 210,000 compounds, 2.8% hits; AID 1458; HEK293 SMN2-luciferase splicing reporter, luminescence, 30-36 h; Potency, µM (doses to about 46.1 µM), without a hit: at the highest dose activity change, positive = activation, usual class: activators; also: % of control where 0% means no effect; nearly all actives have a fitted effect of over 55% in size
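HEK293 cells carry an SMN2 […]–luciferase reporter in which exon 7 inclusion puts luciferase in frame. Cells were plated 10-12 h before compound addition, then incubated 30-36 h at 37C. ONE-Glo luminescence was read; sodium butyrate at 4.5 mM final served as control.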
Luc counter – blocks Kinase-Glo luciferase, a counter-screen artifact | 200,000 compounds, 0.28% hits | Potency, µM (top dose mostly 38.3 µM), inactives show at the top dose activity change, negative = inhibition, actives largely listed as inhibitors | Q27757 | Kinase-Glo luciferase, ATP luminescence, 8 min; also: % is scaled to controls: 0 for no effect and ±100 for the full control effect; nearly all actives have a fitted effect of over 60% in size
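Compound is pinned into ATP-containing buffer (10 uM ATP, imidazole pH 7.2, 7 mM MgCl2). Kinase-Glo luciferase reagent is then added. Light output is recorded following an 8-min room-temperature incubation.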
FLuc counter – firefly luciferase modulation, counter-screen for miR-21 project. Potency, µM (titrated, usually from 57.5 µM), without a hit: top-dose activity change, negative = inhibition, most hits filed as inhibitors. purified FLuc, Km substrates, luminescence inhibition. AID 588342. 360,000 compounds, 6.9% hits;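 also: plate controls were vehicle for no effect and reference inhibitor for full effect; nearly all actives have a fitted effect of over 55% in size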
Target sequence (P08659 whole entry, looked up): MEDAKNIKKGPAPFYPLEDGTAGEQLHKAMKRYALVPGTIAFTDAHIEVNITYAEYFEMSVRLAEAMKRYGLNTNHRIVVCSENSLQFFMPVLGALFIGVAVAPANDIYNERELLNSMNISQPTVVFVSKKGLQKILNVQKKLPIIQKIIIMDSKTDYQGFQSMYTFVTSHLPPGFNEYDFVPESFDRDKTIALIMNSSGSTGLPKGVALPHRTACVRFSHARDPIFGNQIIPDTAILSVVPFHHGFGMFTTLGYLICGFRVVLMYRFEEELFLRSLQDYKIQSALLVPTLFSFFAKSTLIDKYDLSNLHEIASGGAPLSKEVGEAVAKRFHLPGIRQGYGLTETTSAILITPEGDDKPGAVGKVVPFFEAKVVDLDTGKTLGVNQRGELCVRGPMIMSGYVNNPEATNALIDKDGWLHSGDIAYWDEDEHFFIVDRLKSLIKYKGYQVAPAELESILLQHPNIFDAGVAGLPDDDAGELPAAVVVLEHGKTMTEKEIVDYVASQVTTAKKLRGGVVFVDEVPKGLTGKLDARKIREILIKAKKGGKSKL
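Biochemical qHTS of compounds, final roughly 60 µM downward over six points, against 10 nM purified firefly luciferase using Km concentrations of substrates (10 uM D-luciferin, 10 uM ATP) in Tris acetate pH 7.5 buffer; luminescence output.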
NPC1 prom act – activates the NPC1 promoter; 320,000 compounds, 2.4% hits; AID 485313; Potency, µM (doses to about 9.22 µM), for inactives: at the top dose activation, most hits filed as activators; Huh7 NPC1 promoter luciferase reporter, 24 h; also: % of control where 0% means no effect; nearly all actives have a fitted effect of over 60% in size
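Luminescence from an NPC1 promoter-driven luciferase reporter in stably transfected Huh7 cells was measured after 24 h compound treatment at 37 °C, followed by 10 min ambient incubation with luciferase detection reagent.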
Rab9 promoter act – activators of Rab9 promoter | Huh7 Rab9 promoter-luciferase reporter, luminescence, 24 h | Potency, µM (top dose mostly 9.22 µM), for the others: at the highest dose activation, negative = inhibition, actives largely listed as activators | 320,000 compounds, 2.8% hits | AID 485297; also: % of control where 0% means no effect; nearly all actives have a fitted effect of over 60% in size
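Steps: seed 1500 Huh7 Rab9-luc cells per well, rest 2 h at 37 °C; add compound in DMSO; incubate 24 h; add luciferase reagent, 10 min ambient; read luminescence.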
An asterisk follows results filed as active; u = inconclusive; x = no result shown; [ ] = remark or other dose. Compounds with a hit are over-represented: about 7.5% of the library has one in this group of screens. Calls follow the shape of the dose curve; as a rule, active = well fitted curve in the direction sought with a large enough effect; inconclusive = small, poorly fitted or top-dose-only effect, or another doubt; inactive = no such curve, though single readings can be large; an effect the other way counts as inactive or inconclusive. Potency is read from the fitted curve at half-maximal effect.

SMILES	ELG1 genotox	SMN2 splice up	Luc counter	FLuc counter	NPC1 prom act	Rab9 promoter act
S=C(Nc1nc2c(s1)CCCC2)NC1CC1	u	x	x	12µM*	u	2.5µM*
CSc1cccc(NC(=O)/C=C/c2ccc(Cl)cc2)c1	0%	27%	-3%	3.4µM*	u	25%
Cc1cc(C(=O)COC(=O)c2ccc(O)cc2)c(C)n1CC1CCCO1 (configuration not stated)	u	23%	-6%	4.8µM*	1.8µM*	4µM*
Cc1cccc(-c2nsc(SCC(=O)Nc3nccs3)n2)c1	11%	17%	-2%	-15%	4%	18%
Cn1cccc1/C=C1/SC(=S)N(CC(=O)O)C1=O	0%	79%	1%	u	1%	-2%
CCC(=O)Nc1nc2cc(OC)ccc2s1	u	u	4%	12µM*	2.2µM*	1.4µM*
NC(=O)C1CC(=O)N(c2ccc(OCC(=O)Nc3ccc(F)cc3)cc2)C1 (configuration not stated)	4%	x	x	-6%	7%	10%
Cc1ccc2nc(Cl)c3cc(C(=O)N(C)C4CCCCC4)sc3c2c1	x	-2%	x	-2%	x	x
O=C(CCn1c(=O)c2cccn2c2cccnc21)NCc1ccccc1Cl	x	x	x	0%	x	x
CCOC(=O)c1cc(NC(=O)c2ccc(F)cc2)c(=O)n2c1oc1ccc(Cl)cc12	x	u	x	4%	x	x
CCc1ccc(OC(=O)CSc2nnc(-c3ccc4c(c3)OCO4)o2)cc1	x	x	x	-1%	x	x
C/C(=N\NC(=O)c1c(Cl)c(C)nn1C)c1cccc(NC(=O)C2CCCC2)c1	-4%	x	x	17µM*	-3%	2%
Cc1cccc(OCC(=O)Nc2nonc2-c2ccc(Br)cc2)c1C	x	x	x	-5%	x	x
O=C(O)c1cccc(-c2nc3ccccc3[nH]2)c1	-6%	16µM*	-11%	1.9µM*	u	u
CN(C)c1ccc(/C=N/N2C(=O)c3ccccc3C2=O)cc1	7%	x	x	0.43µM*	0%	10%
COc1cc(NS(=O)(=O)c2ccc3c(c2)CC(=O)N3)cc(OC)c1OC	x	-5%	x	-9%	x	x
COc1ccc(NC(=O)CC2CCCCC2)cc1OC	10%	-3%	-1%	-13%	9%	19%
Cc1c([N+](=O)[O-])c(C(=O)Nc2ccc3c(c2)OCCO3)nn1C	12µM*	13µM*	13µM*	u	u	u
CN(C)S(=O)(=O)c1cccc(-c2cn3ccccc3n2)c1	2%	1%	0%	-11%	14%	26%
Cc1cccc2nc(=S)n(C(=O)c3ccco3)n12	u	50%	3.2µM*	1.1µM*	u	1.3µM*
O=C(COCc1cc(-c2cccs2)on1)N1CCN(c2ccccc2)CC1	x	x	x	-12%	x	x
O=C(N/N=C\c1cn(-c2ccccc2)nc1-c1ccccc1)c1ccc(Br)o1	-21%	-79%	-9%	u	0%	13%
O=C(N/N=C/c1ccncc1)c1nc2ccccc2c(=O)[nH]1	u	x	x	-9%	-5%	3%
COC(=O)c1ccc(OCC(=O)c2cccc(OC)c2)cc1	u	5.6µM*	-5%	24µM*	u	u
CCOC(=O)c1ccc(NC(=O)CCc2nc(-c3ccc(C)cc3)no2)cc1	23µM*	-101%	2%	1%	-2%	8%
SMILES	ELG1 genotox	SMN2 splice up	Luc counter	FLuc counter	NPC1 prom act	Rab9 promoter act
O=C(NNC(=O)c1ccccc1OCc1ccc(F)cc1)c1ccccc1O	-2%	x	x	27µM*	-28%	-37%
Cc1ccc(C(=O)Nc2ccc3c(c2)ncn3C)cc1	u	2.5µM*	1%	-3%[2.3 µM]	3.2µM*	4µM*
O=C(CSc1nnnn1-c1ccc(Cl)cc1)NC(=O)Nc1ccc2c(c1)OCCO2	17%	u	-3%	u	u	u
O=C(Nc1c(Cl)cccc1Cl)c1cc(-c2ccc3c(c2)OCO3)on1	x	15%	x	-22%	x	x
COc1ccc(Oc2nc(OC)cc(OC)n2)cc1	-4%	11%	5%	-4%	-1%	-11%
COc1ccc2sc(NCc3ccccc3)nc2c1	u	x	x	6µM*	2.2µM*	3.5µM*
O=C(O)COn1c(-c2ccccc2)nc2ccc(Cl)cc21	u	u	-17%	4.8µM*	10%	26%
CN(C)c1ccc(N=Nc2cccc3ccoc23)cc1	6.5µM*	3.5µM*	-13%[7.66 µM]	1.2µM*	u	u
O=C(Oc1cccc(/C=N/Nc2nc(Nc3ccccc3)nc(N3CCOCC3)n2)c1)c1ccco1	0%	19%	-1%	7.6µM*	7%	0%
Cc1[nH]n(-c2ccccc2)c(=O)c1/C=N/Nc1nncc(-c2ccccc2)n1	u	-83%	-1%	13µM*	-14%	-36%
Cc1cc(C(=O)COC(=O)c2ccc(Br)o2)c(C)n1C	u	1%	-7%	8.5µM*	-3%	26%
Cc1ccc(C(=O)NC(Cc2c[nH]c3ccccc23)C(=O)O)cc1 (configuration not stated)	0%	2%	-3%	u	3%	1%
Nc1cc(Cl)nc(N/N=C/c2ccccc2[N+](=O)[O-])n1	25%	u	-12%	24µM*	u	u
Cc1ccc(N2CCN(CC(O)COc3ccccc3)CC2)cc1 (configuration not stated)	3%	x	x	1%	-2%	0%
Cc1cc(C)c2c(N)c(C(=O)N/N=C/c3cccs3)sc2n1	u	x	x	u	1.8µM*	1.6µM*
CCc1ccc(CN(C)C(=O)c2cc(COc3ccc(OC)cc3Cl)on2)nc1	u	x	x	15µM*	3.2µM*	u
O=C1NN(c2ccc(Cl)c(Cl)c2)C(=O)/C1=C/c1ccc(-c2ccccc2C(=O)O)o1	1%	x	x	u	-3%	-4%
CC(=O)Nc1cccc(C(=O)OCC(=O)c2ccccc2Cl)c1	u	22%	-5%	u	3.5µM*	0.79µM*
COC(=O)c1ccccc1NC(=O)c1ccc2c(Cl)c3c(nc2c1)CCCC3	x	-1%	x	12µM*	x	x
CC1=NN(c2ccccc2)C(=O)/C1=C/c1cccs1	17%	3%	-1%	8.5µM*	9%	-2%
C[C@H](NC(=O)c1ncn(Cc2ccccc2)c1C(=O)N[C@@H](C)c1ccccc1)c1ccccc1	-7%	x	x	-11%	-1%	-7%
Nc1sc(-c2ccccc2)cc1C(=O)N/N=C/c1ccc(Cl)cc1	1%	x	x	6µM*	0%	-1%
O=[N+]([O-])c1nn(-c2ccc3c(c2)OCCO3)n(O)c1=NC1CCCC1	u	-15%	-20%	-11%	8%	u
Cc1ccc(/C=N\NC(=O)c2ccc3c(c2)OCO3)o1	u	x	x	24µM*	u	u
